Assay results published in ChEMBL document CHEMBL4888484, “Replenishing the malaria drug discovery pipeline: Screening and hit evaluation of the MMV Hit Generation Library 1 (HGL1) against asexual blood stage Plasmodium falciparum ,using a nano luciferase reporter read-out” (2022).
About 540 (0.36%) of roughly 150,000 compounds showed an effect of 50% or more. What follows is part of a selection rich in strong results, with near analogues and random picks from the rest.

tested on: Plasmodium falciparum; assay: Primary screen in NF54 nanoGlo assay, in single point, at 2uM, 72h; a lower Z score goes with more inhibition; assay type: functional, Erythrocyte; conditions: timepoint 72 hour

| SMILES | % Inhibition | Z score |
| --- | --- | --- |
| CC(C)Oc1ccccc1[C@H]1Nc2ccccc2C(c2ccccc2)(c2ccccc2)O1 | -1% | 0.21 |
| O=C(c1ccccc1)C1C(c2ccccc2)N1C(=O)c1cccc(Cl)c1 (stereo not given) | -7% | 0.84 |
| Cc1cccc(C)c1OCC(=O)Nc1ccc(-c2nc3cc4ccccc4cc3[nH]2)cc1 | 49% | -5.57 |
| OCc1cc(CN[C@H]2CCCNc3ccccc32)ccc1F | 4% | -0.52 |
| COCCCN(Cc1ccco1)C[C@H](O)COC(C)(C)C | 2% | -0.27 |
| Cc1cccc(C(=O)ON2C(=O)CCC2=O)c1 | 39% | 1.28 |
| COc1ccc(S(=O)(=O)N2CCC(c3cc(N)on3)CC2)cc1Cl | 57% | -3.68 |
| O=S1(=O)CCC(CNC2CCc3ccc(F)cc32)C1 (stereo not given) | -8% | 1.29 |
| Cn1cncc1CC(=O)Nc1ccnc(NC(=O)OC(C)(C)C)c1 | 94% | -14.52 |
| Cc1cc(C)nc(-n2nc(C)c(CCc3ccccc3)c2O)n1 | 32% | -3.67 |
| Cc1cccc2c1OCC[C@@H]2NCc1cnn(C(C)C)c1 | 0% | 0 |
| CCn1cc(-c2nc(-c3ccccc3C)no2)c(=O)c2cc(F)c(N3CCCCC3)cc21 | 51% | -3.9 |
| Cc1nn(-c2ccccn2)c(O)c1C(c1ccccc1)c1c(C)nn(-c2ccccn2)c1O | 96% | -9.38 |
| Cc1nc(C(=O)NC[C@@]23CCC[C@@H]2OCC3)c(-c2ccccc2)o1 | 0% | -0.01 |
| Cc1cc2[nH]c(=O)[nH]c2cc1S(=O)(=O)NC1CCCCC1 | -5% | 0.69 |
| CCn1ccc(C(=O)N[C@H]2CCOC[C@@H]2OC)n1 | -7% | 0.83 |
| O=C(NC[C@H]1CCCN1c1ccccc1)c1ccccc1Br | -13% | 2.53 |
| Cc1ccc(NC(=O)N2CC[C@H](N3CCN(C)CC3)[C@H](CCC(=O)O)C2)c(C)c1 | 16% | -2.12 |
| CCOc1ccc(C2c3[nH]c4ccccc4c3C[C@H]3C(=O)N(C4CCCCCCC4)CC(=O)N23)cc1OC (stereo not given in full) | 12% | -1.52 |
| NC(=O)[C@@H]1CN(Cc2ccc(-c3ccc(Cl)cc3)s2)CCO1 | -11% | 1.78 |
| COc1c(C)cnc(Cn2cnc(N)n2)c1C | 8% | -0.99 |
| O=C(Nc1nc2c(s1)CN(S(=O)(=O)c1c(F)cccc1F)CC2)c1ccco1 | -5% | 0.7 |

| SMILES | % Inhibition | Z score |
| --- | --- | --- |
| COC(C)[C@H](C)NCC(C)c1ccccc1 (stereo not given in full) | 73% | 1.55 |
| CC(C)Nc1nc2nonc2n2cnnc12 | 77% | -8.71 |
| Cc1ccccc1OCC(=O)NS(C)(=O)=O | -1% | 0.11 |
| Oc1ccccc1C1=NN[C@@](O)(C(F)(F)C(F)F)C1 | -6% | 0.8 |
| CCN=C(NCc1noc(C)n1)NCc1ccccc1OC(C)(C)C | -6% | 0.55 |
| CN(CCO)C[C@@H]1CN(C(=O)C2(c3ccccc3)CCCC2)C[C@@H]1CO | -27% | 2.7 |
| Cc1cc(NC(=O)c2ccccn2)n(-c2nc3ccccc3o2)n1 | 89% | -10.15 |
| COc1cc(C(=O)Nc2[nH]c(=O)ncc2F)ccc1Cl | 76% | -11.96 |
| C#CCOCC(O)CN(Cc1c(-c2ccccc2)noc1N1CCC(C)CC1)CC1CCCO1 (stereo not given) | 59% | 1.43 |
| CCc1cc(N2CCCO2)nc(-c2ccncc2)n1 | 1% | -0.06 |
| CCc1ccc(NC(=O)c2sc3nc(C)c(C(=O)Nc4ccc(C)cc4C)c(-c4ccccc4Cl)c3c2N)cc1 | 40% | -2.96 |
| CCOC(=O)CCn1cc(F)c(=O)[nH]c1=O | 74% | -6.55 |
| CCOc1ccc(-[n+]2cc(-c3ccccc3)n3c2CCC3)cc1 | 68% | -6.48 |
| COc1cc(C2N[C@H](C(=O)O)Cc3c2[nH]c2ccccc32)ccc1OCc1ccccc1 (stereo not given in full) | -3% | 0.42 |
| N[C@H]1CCOc2ccc(Br)cc2C1=O | -8% | 1.05 |
| O=C(Nc1ccc2c(c1)OCO2)c1ccc(=O)n(Cc2ccc(Cl)cc2)c1 | -15% | 1.88 |
| O=C(NCCc1ccccc1)NC1CCCC1 | -11% | 2.11 |
| Nc1ccc(-c2ccc(NC3CCCC3)nn2)cn1 | -16% | 1.48 |
| CCC(=O)NC1=NN2C(=NC(c3ccc(Cl)cc3)=C[C@H]2c2ccc(F)cc2)N1 | 5% | -0.64 |
| CC(C)n1ccnc1CN1CCC[C@@](O)(CNC(=O)N2CCCCC2)CC1 | -5% | 0.65 |
| Cn1cccc1CN[C@H]1CCOc2ccc(F)cc21 | -10% | 1.36 |
| O=S(=O)(c1cccs1)N1CC[C@H](n2ccnn2)C1 | -9% | 1.54 |

| SMILES | % Inhibition | Z score |
| --- | --- | --- |
| Cc1cc(C(=O)NC2(c3ncccn3)CCOCC2)c(C)s1 | -4% | 0.7 |
| CN(C)c1ccccc1NC(=O)N[C@H]1CCS(=O)(=O)C1 | -11% | 1.66 |
| C[C@@H](CN1CCc2ccccc2C1)NC(=O)c1cnc2c(c1)CCCC2 | -3% | 0.47 |
| COc1ncnc(OC)c1CNc1cnn(C)c1 | 35% | -0.52 |
| C[C@@H](CO)N(C)S(=O)(=O)[C@H]1C[C@@H]1c1ccc(Br)cc1 | 1% | -0.19 |
| COc1ccc(C(=O)c2oc3ccccc3c2NC(=O)c2csnn2)cc1Cl | -18% | 1.56 |
| CCOc1ccc(N2C[C@@H](C(=O)NCCc3ccco3)CC2=O)cc1 | 0% | -0.05 |
| O=C(Cn1cc(F)ccc1=O)N1CCc2ccccc21 | -8% | 1.07 |
| CC(C)(C)n1nc2nc(NCCN3CCCCC3)nc(-c3ccc(F)c(Cl)c3)c2c1N | 75% | -7.01 |
| CCN(CC)C(=O)Nc1ccc(-c2c(C)nn(CC(N)=O)c2C)cc1 | 1% | -0.2 |
| O=C(Nc1cc(F)cc(F)c1)N1CC[C@H](Cc2ccncc2)C1 | -5% | 0.93 |
| CC1(C(=O)N2CC3CCCCC3C2)CCCC1 (stereo not given) | -24% | 2.4 |
| CC1=C(c2ccc(Cl)cc2)S(=O)(=O)N=C1N1CCC(C(=O)NCCN(C)C)CC1 | -18% | 1.96 |
| Cc1ccc(C)c(C(=O)N[C@@H](C)c2nc(-c3cccnc3)cs2)c1 | 0% | -0.01 |
| COc1cccc(Cl)c1CN[C@H]1CCCc2occc21 | -24% | 2.8 |
| CCN(CC)S(=O)(=O)c1ccc2c(c1)nnn2CCNC(=O)Nc1cccc(F)c1 | 26% | -2.96 |
| Cc1ccc(C(=O)C[n+]2cc(-c3ccc(Br)cc3)n(C)c2N)cc1 | 38% | 2.56 |
| Cc1ccc(CNC(=O)CCNc2c(-c3cccc(F)c3)nc3cnccn23)o1 | -18% | 2.57 |
| COc1ccnc(CN2CCC[C@H](c3nc(-c4ccccc4)c[nH]3)C2)c1OC | 69% | -7.6 |
| CCn1cc(-c2n[nH]cc2C(=O)N2CCN(CC(C)C)C(=O)C2)cn1 | 3% | -0.32 |
| N#C[C@@]1(c2ccccc2OCc2ccccc2)CCC(=O)N1Cc1ccccc1 | -10% | 1.37 |
| CC(C)n1cc(C(=O)N(CCOc2ccc(Cl)cc2)Cc2ccco2)cn1 | -9% | 1.28 |

| SMILES | % Inhibition | Z score |
| --- | --- | --- |
| CCNc1nc(C)cc(NCCNC(=O)c2cccc(Cl)c2)n1 | 23% | -3.44 |
| O=C(O)[C@H]1CCCN(c2nc(-c3ccsc3)nc3ccccc23)C1 | -12% | 2.15 |
| COc1nc(-c2cccc(C(=O)N3C[C@@H]4CC[C@H](C3)C(=O)N4)c2)ncc1F | 68% | -12.2 |
| N#Cc1c(CN2CCOCC2)cc(=O)n2c1[nH]c1ccccc12 | 35% | -0.01 |
| COc1ccc(C(=O)OCC(=O)Nc2cc(C3CC3)nn2-c2ccccc2)c(O)c1 | -7% | 1.34 |
| Cc1nc(C)c(C(=O)OCc2cccc3cccnc23)s1 | -18% | 3.51 |
| Cc1cnn(CCCNC(=O)C[C@H]2COCCN2Cc2ccc(C)o2)c1 | -20% | 2.24 |
| Cc1ccc(C)c(C(=O)Nc2cnc(-n3nc(C)cc3C)nc2)c1 | 5% | -0.75 |
| COc1ccc(N(Cc2c(C)noc2C)Cc2c(C)noc2C)cc1 | -5% | 0.44 |
| CC12CN(S(=O)(=O)c3ccc4c(c3)OCCO4)C3(C(=O)NCCc4ccccc4)CC1CCC23C (stereo not given) | -11% | 1.42 |
| COCCCN(CCC(=O)NCCc1ccccc1)C(=O)c1cc(C)oc1C | 2% | -0.18 |
| CN(Cc1ccc(-c2ccccc2)cc1)c1cc([C@H]2C[C@@H](N)C2)nc(N)n1 | 64% | -8.85 |
| O=C(OCC(F)(F)F)N1CCOCC1 | 1% | -0.08 |
| CCn1ccc(C(=O)N2CCCN(Cc3c(C)noc3C)CC2)n1 | -3% | 0.35 |
| Cc1ccc(-n2ncc3c(N)c4c(nc32)CCCC4=O)cc1 | 12% | -2.26 |
| Fc1ccccc1N1CCN(C2CCN(Cc3ccncc3)CC2)CC1 | 20% | -2.44 |
| CCN(CCn1cccn1)Cc1cncn1C1CC1 | -7% | 1.49 |
| CC(C)CC[C@@H](CCN1CCCC1)c1ccc(OC(C)C)cc1 | 2% | -0.36 |
| O=C(Nc1ccccc1F)C1CCN(c2cc(C3CC3)ncn2)CC1 | -16% | 3.11 |
